Screening results: PubChem, several laboratories
PTK2B oligo ant = blocks oligomerization of human Pyk2 in cells | z-score (the deposit names both 25 µM and 10 µM) | Q14289 | Q293 cells, Pyk2 FERM NanoBiT luminescence; hits give low values | 0.83% of 99,000 active;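 active means Z-score of -3 or lower, scaled per plate to the spread of control and sample wells; inactive means z-score above -3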;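 further: negative z-score means lost luminescence so less FERM oligomerization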
Mac1 fbg inh = inhibitors of human CD11b/CD18 binding to fibrinogen; 0.54% of 93,000 active; P05107+P11215; inhibition, % at 10 µM; K562 CD11b/CD18 adhesion to fibrinogen, ATPlite luminescence; Mn2+ added to activate the integrin;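 active means primary inhibition of 50% or more at 10 µM, then 40% or more on retest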
Mac1 fbg enh = increases human CD11b/CD18 adhesion to fibrinogen; P05107+P11215; K562 CD11b/CD18 adhesion to fibrinogen, ATPlite luminescence; activation, % at 10 µM; 0.07% of 93,000 active;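 active means 10 µM primary screen giving 50% or more activity, confirmed by 40% or more on retest at that dose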
FAK blocker = FAK (human) kinase inhibition | Q05397 | biochemical FAK kinase activity assay | inhibition, %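 (tested at 7 µM)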 | 0.84% of 97,000 active | AID 727; in the data active means inhibition above about 19%;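 further: 0% = DMSO and 100% = reference compound high control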
Target sequence (Q05397 whole entry, looked up): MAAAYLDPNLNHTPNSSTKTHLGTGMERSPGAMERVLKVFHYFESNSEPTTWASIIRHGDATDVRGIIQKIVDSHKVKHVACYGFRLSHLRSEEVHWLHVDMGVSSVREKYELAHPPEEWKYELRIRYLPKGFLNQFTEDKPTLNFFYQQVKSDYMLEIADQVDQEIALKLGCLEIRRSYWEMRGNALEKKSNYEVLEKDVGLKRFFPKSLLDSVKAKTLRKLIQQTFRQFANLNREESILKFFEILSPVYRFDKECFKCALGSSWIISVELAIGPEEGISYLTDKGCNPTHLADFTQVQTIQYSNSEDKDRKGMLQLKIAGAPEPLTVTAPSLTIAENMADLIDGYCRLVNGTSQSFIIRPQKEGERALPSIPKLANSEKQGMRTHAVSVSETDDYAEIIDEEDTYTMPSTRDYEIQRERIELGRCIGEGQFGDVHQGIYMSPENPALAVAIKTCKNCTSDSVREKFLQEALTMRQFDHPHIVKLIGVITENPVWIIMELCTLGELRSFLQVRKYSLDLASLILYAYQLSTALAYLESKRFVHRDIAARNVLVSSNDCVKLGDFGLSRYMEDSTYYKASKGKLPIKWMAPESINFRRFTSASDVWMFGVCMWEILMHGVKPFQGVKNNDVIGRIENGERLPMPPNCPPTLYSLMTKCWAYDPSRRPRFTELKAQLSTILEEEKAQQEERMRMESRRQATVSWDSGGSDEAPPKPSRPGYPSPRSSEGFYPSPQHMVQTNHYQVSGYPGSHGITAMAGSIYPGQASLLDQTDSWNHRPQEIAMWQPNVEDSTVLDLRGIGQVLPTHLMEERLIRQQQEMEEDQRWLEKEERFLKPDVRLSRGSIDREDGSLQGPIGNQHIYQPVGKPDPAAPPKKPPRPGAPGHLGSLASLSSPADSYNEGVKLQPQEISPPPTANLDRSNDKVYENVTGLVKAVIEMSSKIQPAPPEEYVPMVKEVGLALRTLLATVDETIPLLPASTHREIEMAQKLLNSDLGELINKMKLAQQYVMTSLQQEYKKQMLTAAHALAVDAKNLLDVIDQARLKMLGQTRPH
* = called active by the depositor; . = not tested or not shown. A selection: hits, their analogues and other compounds. The true share with any hit is near 1.8%.

SMILES | PTK2B oligo ant | Mac1 fbg inh | Mac1 fbg enh | FAK blocker
COc1ccc(C(c2nnnn2CC2CCCO2)N2CCN(c3ccccc3)CC2)cc1 (stereo not drawn) | -1.44 | . | . | -0.7
Cc1ccc(C)c(S(=O)(=O)Nc2ccccc2C(=O)Nc2ccccc2N2CCOCC2)c1 | -2.16 | 50.3* | -4.2 | -3.2
CCC(=O)N1CCN(c2ccc(NC(=O)c3cc4ccccc4o3)cc2Cl)CC1 | -3.15* | 16.7 | -0.8 | 4.1
CC(C)(C)n1nnnc1C(c1cccnc1)N(Cc1ccccc1)Cc1cccs1 (stereo not drawn) | -3.59* | -8.9 | -0.5 | -7.5
Cc1ccc(C(=O)NC(N2CCCC2)C(Cl)(Cl)Cl)cc1 (stereo not drawn) | 0.17 | . | . | 2.4
COc1ccc(S(=O)(=O)N2CCCN(S(=O)(=O)c3ccc(OC)c(C)c3)CC2)cc1C | -1.47 | . | . | 0.7
Brc1ccc2[nH]c3c(N4CCc5ccccc5C4)ncnc3c2c1 | . | 74.6* | -0.4 | 4.9
CCCC(=O)Nc1nc2ccc(OC)cc2s1 | . | 18.0 | -4.1 | .
O=C(NCCCN1CCOCC1)c1ccccc1NS(=O)(=O)c1cc([N+](=O)[O-])ccc1Cl | . | -14.2 | -0.8 | .
O=C(Nc1ccc(Oc2ccccc2)cc1)C1CCN(c2c3c(nc4ncnn24)CCC3)CC1 | -3.29* | . | . | 4.7
C=CCNc1nc2c(c(=O)n(C)c(=O)n2C)n1CCCCCC | -0.79 | 67.6* | -3.6 | -5.3
Cc1cc(F)ccc1S(=O)(=O)Nc1ccccc1C(=O)Nc1ccccc1N1CCOCC1 | -1.53 | . | . | -4.0
Oc1csc(Cc2nc(-c3ccc4ccccc4c3)cs2)n1 | 1.67 | -0.7 | 15.4 | -3.2
CC(C)c1ccc(NC(=O)Nc2cc3sccc3n2C)cc1 | . | -11.1 | 60.6 | -7.0
CC(C)CC(=O)Nc1nc(=S)ss1 | 1.18 | 75.0* | -6.1 | -0.6
Cc1oc(-c2ccc(Cl)cc2)nc1CN1CCCC(C(=O)N2CCN(C(=O)c3ccco3)CC2)C1 (stereo not drawn) | . | 64.0* | -4.7 | 2.3
Cc1cc(Cl)c(S(=O)(=O)N2CCSCC2)cc1OCC(=O)NC1CCCCC1 | -3.68* | 1.8 | 0.1 | -1.7
Cc1cc(Cl)c(S(=O)(=O)N2CCCCCC2)cc1OCC(=O)NC1CCCCC1 | 0.99 | 76.9* | -4.7 | 4.0
COc1cccc(C(c2nnnn2CCc2ccccc2)N2CCN(c3ccccc3)CC2)c1OC (stereo not drawn) | -3.27* | . | . | 5.0
COc1cccc(NC(=O)Cn2c(=O)n(CC3CCCO3)c(=O)c3ccccc32)c1 (stereo not drawn) | -2.35 | -2.2 | 0.3 | 1.5
CCc1ccc(OCC(=O)NC(NC(=S)Nc2ccccc2C)C(Cl)(Cl)Cl)cc1 (stereo not drawn) | -1.02 | 6.2 | -0.9 | .
Cc1[nH]c2ccccc2c1C1C(c2ccccc2)=NN=C(C(C)C)N1O (stereo not drawn) | -3.56* | . | . | -0.8
O=C(COC(=O)Cc1ccccc1F)Nc1cc(S(=O)(=O)N2CCOCC2)ccc1N1CCCC1 | . | 11.2 | 6.2 | .
O=C(Nc1ccc(N2CCN(C(=O)c3ccco3)CC2)c(Cl)c1)c1cc2ccccc2o1 | -3.13* | 51.4 | 4.7 | 3.5
CCN(CC)S(=O)(=O)c1cccc(C(=O)NC(C(=O)Nc2nnc(C)s2)C(C)C)c1 (stereo not drawn) | -0.02 | -8.1 | 1.2 | 0.5
SMILES | PTK2B oligo ant | Mac1 fbg inh | Mac1 fbg enh | FAK blocker
O=S(=O)(Nc1ccc(S(=O)(=O)N2CCCCCC2)cc1)c1cccs1 | -1.32 | -3.4 | -3.1 | 12.7
COc1ccc(CCNC(=O)c2ccc(-c3ccc([N+](=O)[O-])cc3)o2)cc1OC | . | 23.6 | -5.8 | .
CN(C)S(=O)(=O)c1cccc(NC(=S)Nc2cc(Cl)cc(Cl)c2)c1 | 0.29 | 100.5* | -6.5 | 1.0
COc1ccc(CCc2nc(-c3ccc(-n4cccc4)cc3)no2)cc1 | . | 62.2* | 11.6 | 6.1
CCCCN1C(=O)Cc2c1nc(N)c1c(N)nc(N(CCC)CCC)c(C#N)c21 | -3.64* | -13.4 | 63.9 | -0.7
CCc1ccc(-c2nc(CN3CCCC(C(=O)O)C3)c(C)o2)cc1 (stereo not drawn) | . | -18.4 | -0.6 | -6.6
c1ccc2c(c1)CCN2CCN1CCc2ccccc21 | -0.52 | -22.6 | 3.5 | .
Cc1ccc(Nc2nc(N3CCN(C)CC3)nc(N)c2[N+](=O)[O-])cc1C | . | 13.9 | 20.4 | .
N#Cc1cc2c(nc1SC1CCCCC1O)CCCC2 (stereo not drawn) | 0.15 | . | . | 0.4
COC(=O)Cc1ccc(NC(=O)c2ccc(C(C)(C)C)cc2)cc1 | -1.15 | 59.3* | -7.8 | 0.5
COc1ccc(S(=O)(=O)Nc2ccc(C)cc2)cc1OC | -0.62 | -24.2 | 6.6 | -0.6
COC(=O)c1sccc1-c1ccc(/C=N/OC(=O)c2ccccc2)o1 | -0.94 | . | . | -9.0
CCCc1nc2ccccc2c(C(=O)OCC(=O)Nc2cccc(S(=O)(=O)N3CCOCC3)c2)c1CC | -4.56* | . | . | -3.3
CCSC1=C(C#N)C(c2ccc(F)cc2)CC(=O)N1 (stereo not drawn) | . | -5.6 | -1.2 | 0.0
